MBNL1 CUG block: blocks human MBNL1 binding to CUG repeat RNA; Q9NR56; Potency, µM (highest dose often 57.5 µM), inactives show at the top dose activity change, negative = inhibition, usual class: inhibitors; hit rate 0.036% among 280,000; TR-FRET MBNL1-His/biotin-(CUG)12 binding, 665/545 ratio; AID 2675; active means well fitted inhibition curve with a large enough effect in the signal ratio, with a control signal flat, not every such curve was filed as active; inconclusive means small, poorly fitted or top-dose-only effect, or effect the other way, or a change in a side signal; inactive means no such curve, though single readings can be large or run the other way; the % refers to the signal ratio; further: potency means the concentration at half of the fitted maximal effect; on the % scale 0 is the no-effect control and ±100 the full control effect
Target sequence (Q9NR56 whole entry, looked up): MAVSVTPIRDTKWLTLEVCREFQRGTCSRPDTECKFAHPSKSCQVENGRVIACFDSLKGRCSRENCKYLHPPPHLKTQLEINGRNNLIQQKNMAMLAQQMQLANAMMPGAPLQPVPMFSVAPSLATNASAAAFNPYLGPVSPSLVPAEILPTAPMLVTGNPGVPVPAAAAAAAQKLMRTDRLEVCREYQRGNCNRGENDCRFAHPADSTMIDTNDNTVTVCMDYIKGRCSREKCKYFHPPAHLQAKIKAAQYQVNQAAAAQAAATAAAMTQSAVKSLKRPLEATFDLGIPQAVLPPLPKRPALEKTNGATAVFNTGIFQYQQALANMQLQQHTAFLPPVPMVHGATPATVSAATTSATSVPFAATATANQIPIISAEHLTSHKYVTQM
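Compound titration spanned 92 nM–58 uM against the MBNL1-His/biotin-(CUG)12 complex. After 60 min at room temperature with 5 nM streptavidin-XL665 and 0.055 ng/ul terbium anti-His, ratiometric 665/545 nm emission (Ex 340 nm) normalized to controls.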
D3 ag: agonists of human D3 dopamine receptor | D3R DiscoveRx beta-arrestin cells, luminescence, 90 min | max activation, % | hit rate 0.58% among 410,000 | AID 652048; in the data active means max activation above about 30%; further: 0% is about no effect
Target sequence (P35462 whole entry, looked up): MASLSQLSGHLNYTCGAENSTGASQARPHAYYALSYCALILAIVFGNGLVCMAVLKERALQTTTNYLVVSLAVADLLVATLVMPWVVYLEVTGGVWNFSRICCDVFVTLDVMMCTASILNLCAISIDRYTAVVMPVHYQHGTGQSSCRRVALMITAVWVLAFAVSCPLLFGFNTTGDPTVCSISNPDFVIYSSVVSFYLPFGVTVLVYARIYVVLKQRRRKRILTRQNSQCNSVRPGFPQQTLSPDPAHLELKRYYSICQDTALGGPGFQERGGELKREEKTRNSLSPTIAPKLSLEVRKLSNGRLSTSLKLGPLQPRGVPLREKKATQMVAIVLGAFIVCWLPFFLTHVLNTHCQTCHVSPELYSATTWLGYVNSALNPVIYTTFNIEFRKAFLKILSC
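Cells at 1500/well, incubated overnight, then treated with pinned compounds (dopamine as control) for 90 min at 37 degrees C. DiscoveRx reagent added for 30 - 60 minutes at room temperature; luminescence read.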
D3 antag: D3 dopamine receptor (human) antagonism; P35462; D3R cells, DiscoveRx beta-arrestin luminescence, antagonist mode; active compounds read low; max response, negative = inhibition, %; hit rate 2.5% among 360,000; AID 652054; in the data active means max response below about -50%; inconclusive means no clear call, values can overlap the other calls; further: on the % scale 0 is the no-effect control and ±100 the full control effect
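Cells plated overnight at 1500 cells/well, then exposed to library compounds with dopamine controls for 90 minutes at 37 degrees C. DiscoveRx reagent added for 30–60 minutes at room temperature; luminescence read, quantitative HTS format.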
CBFb-RUNX1 inh: CBF-beta/RUNX1 interaction disruption | Q01196+Q13951 | AlphaScreen CBFb-His/RUNX1-biotin binding, biochemical | Potency, µM (top dose mostly 59.8 µM), for inactives: at the highest dose activity, negative = inhibition, most hits filed as inhibitors | 230,000 tested, under 10 active; further: % of control where 0% means no effect
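Compounds were screened at multiple concentrations against a preformed CBF-beta(His)/RUNX1(biotin) complex (30 nM of each) for 15 min at room temperature, followed by 90 min with nickel and streptavidin beads and AlphaScreen reading.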
PTHR1 ag: agonists of human PTHR1 parathyroid hormone receptor; HEK293 GP2 PTHR1 cells, GloSensor cAMP luminescence, 1 h; hit rate 0.075% among 410,000; Potency, µM (series often up to 115 µM), for inactives: top-dose activation, actives largely listed as activators; Q03431; further: potency means the concentration at half of the fitted maximal effect; nearly all actives have a fitted effect of over 55% in size
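HEK-293-derived GP2 cells expressing PTHR1 and a GloSensor cAMP reporter, 3,000/well, plated overnight, given luciferin plus IBMX (each 0.5 mM as added) for 1 h at 37 °C, then compound for 1 h at 37 °C. Luminescence was read after 15 min at room temperature.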
Integrin act MD: activates integrin-mediated alleviation for muscular dystrophy. Potency, µM (highest dose often 38.3 µM), for the others: at the top dose activation, usual class: activators. hit rate 0.064% among 350,000. alpha7betagal myoblasts, beta-gal FDG fluorescence, 48 h;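 further: potency means the concentration at half of the fitted maximal effect; 100% = response of the positive control SU9516; nearly all actives have a fitted effect of over 60% in size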
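alpha7betagal+/- myoblasts (passage 13, 250/well) treated 48 h at 37C with compounds at 1:260 dilution of DMSO stock. Lysed, then beta-galactosidase activity read as FDG fluorescence (ex 480/em 540) after 30 min, with pre-read for autofluorescence.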
The depositor's hits bear a star; i = inactive; u = inconclusive; x = no result given; ! = not confirmed by another sample; [ ] = dose if it differs, or a comment. Rows were chosen to be rich in hits. Some 2.8% of all compounds tested hit in one or more screens of this group. Unless noted, the call rests on the fitted dose curve; in most records, active means well fitted curve in the direction sought with a large enough effect; inconclusive means small, poorly fitted or top-dose-only effect, or another doubt; inactive means no such curve, though single readings can be large; an effect the other way counts as inactive or inconclusive.

SMILES	MBNL1 CUG block	D3 ag	D3 antag	CBFb-RUNX1 inh	PTHR1 ag	Integrin act MD
c1ccc(N2CCN(c3ncnc4scc(-c5cccs5)c34)CC2)cc1	-9.0%	50.5*	38.9	12.3%	-0.8%[57.5 µM]	11.2%[7.66 µM]
O=C(CSc1nc2ccccc2n1CCc1ccccc1)c1ccc(O)c(O)c1	-13.2%	6.1	-4.4	x	-26.8%	-20.1%
CCOc1c(OC(C)=O)ccc(/C=C2\N=C(SCC)SC2=O)c1[N+](=O)[O-]	8.9%	0.7	-70.2*	-7.3%	-4.4%[57.5 µM]	-20.7%
C#CCOCCOCCOCCNc1nc(N2CCN(C(=O)[C@H]([C@@H](C)CC)n3cc(CCCCN)nn3)CC2)nc(N2CCN(C(=O)[C@H](CCCCN)n3cc(CCC(=O)O)nn3)CC2)n1	x	-3.3	34.0	x	i	7.1%
CCCCCCCC/C=C\CCCCCCCC(=O)NCCc1ccc(O)c(O)c1	x	211.1*	75.6	-22.1%	-35.1%	x
Cc1ccc(C)c(N2CCN(CCCNC(=O)Cn3cccc3C(=O)c3ccccc3)CC2)c1	91.4%	-15.7	-67.6*	-7.3%	-32.3%	-56.5%
CCN1C(=O)NC2=C(C(=O)c3ccccc32)C1c1ccccc1F (stereo not drawn)	u	-5.1	-61.6*	-22.9%	-1.4%[57.5 µM]	-8.7%
CC1CCc2c(nc3nc[nH]n3c2=O)C1 (stereo not drawn)	-9.0%	3.3	-53.1*	-3.0%	i	-1.7%
COc1cccc(C(NC(=O)C2CCN(CCCOc3ccccc3)CC2)c2ccccn2)c1 (stereo not drawn)	x	-21.2	-88.6*	x	i	x
O=C(CNC(=O)c1cccc(F)c1)N/N=C/c1cc(Br)ccc1OCc1ccccc1	x	-12.1	u	6.0%	-19.8%	10µM*
Cc1cccc(C)c1Nc1ncccc1C(=O)O	x	10.8	x	x	x	x
Cc1ccccc1-n1c(SCC(=O)NCC2CCCO2)nc2c([nH]c3ccccc32)c1=O (stereo not drawn)	7.8%	-23.4	-82.4*	x	i	14.1%
O=C(CN(C(=O)c1cccc([N+](=O)[O-])c1)C1CCCCC1)Nc1ccc(Cl)c([N+](=O)[O-])c1	-3.7%	-12.3	-79.1*	3.4%	-7.9%	-9.0%
N#C/C(=C\c1ccc(Cl)c([N+](=O)[O-])c1)c1ccccn1	18.0%	-11.8	-55.4*	6.8%	-87.6%	-57.2%
CC1CCC(=O)N(CCSc2ccccc2)CC1 (stereo not drawn)	-9.2%	-6.0	12.6	x	-36.9%	6.0%
COc1ccc(C2CC(c3ccc(Cl)cc3)Nc3nc(NC(=O)c4ccco4)nn32)cc1 (stereo not drawn)	-3.3%	2.1	-6.6	0.3%	i	6.7%
CCCCCNc1nc(N2CCCC2)c2c(c1C#N)CCN(C)C2	14.0%	1.4	-65.5*	-1.6%	-22.6%	-55.1%
Cc1oc(-c2ccccc2Cl)nc1CN1CCCN(C(=O)c2ccco2)CC1	-21.1%	-0.4	u	2.6%	-19.0%	0.5%
COc1ccc(C(=O)NCc2ccc(OCCN(C)C)cc2)cc1OC	x	-75.9	-72.4*	x	-6.9%	x
COc1ccccc1CNS(=O)(=O)c1cc(C)ccc1OC	3.2%	0.7	36.4	4.6%	i	-6.1%
CCCCn1nnnc1C(c1ccccc1OC(F)(F)F)N1CCN(C/C=C/c2ccccc2)CC1 (stereo not drawn)	x	-11.4	-59.0*	x	-25.7%	x
COc1ccc(C2(CNC(=O)c3ccccc3[N+](=O)[O-])CCOCC2)cc1	5.8%	-10.1	-0.7	6.7%	i	-9.8%
CC(C)c1c(C(=O)N/N=C/c2cccc(OCc3ccccc3)c2)nnn1-c1nonc1N	-5.9%	39.6*	45.2	x	-11.7%	3.7%
CC(C)(C)OC(=O)C[C@H]1C/C=C\C[C@H](CC(=O)N(CCO)Cc2ccccc2)C(=O)NCCOC1=O	x	-1.1	30.5	x	-12.7%	9.2%
COc1cc(C(=O)NN2C(=O)NC3(CCC(C)CC3)C2=O)ccc1OC(F)F (stereo not drawn)	x	-0.3	7.3	x	i	-9.9%
SMILES	MBNL1 CUG block	D3 ag	D3 antag	CBFb-RUNX1 inh	PTHR1 ag	Integrin act MD
CC1=C(/C=C/C(C)=C/C=C/C(C)=C/C(=O)Nc2ccc(O)cc2)C(C)(C)CCC1	x	69.1*!	23.2	-16.1%	-17.1%	-56.4%
CC(=O)Nc1ccc(N(C(=O)c2cnccn2)C(C(=O)NC2CCCCC2)c2ccc(F)cc2)cc1 (stereo not drawn)	-1.8%	-7.8	-17.3	x	-10.7%	11.2µM*
CCc1nnc(N/N=C/c2ccc(N3CCC(C)CC3)c([N+](=O)[O-])c2)n1N	u	-10.9	-29.8	-18.9%	-22.7%	-9.5%
Cc1ccccc1S(=O)(=O)N(C)C[C@@H]1OCc2cn(nn2)CCCC(=O)N([C@H](C)CO)C[C@H]1C	x	4.8	-14.0	x	-13.2%	14.4%
O=C(Nc1nc2c(s1)CCCC2)c1ccc(Br)s1	8.0%	-26.1	-67.0*	3.4%	-60.4%[57.5 µM]	16.0%[7.66 µM]
COc1ccc(C2NC(=S)N3C(c4ccc(OC)c(OC)c4)NC(=S)N23)cc1OC (stereo not drawn)	x	0.3	x	x	x	x
O=C(Cn1c(=O)c(=O)n(Cc2ccccc2)c2ccc(Cl)cc21)Nc1cccc(F)c1	u	-6.4	8.2	-6.4%	i	2.0%
C=CCc1ccccc1OCC(O)CN1CCN(c2ccccc2OC)CC1 (stereo not drawn)	-6.1%	-12.1	-138.6*	-4.4%	-14.0%[57.5 µM]	-34.4%
Cc1ccccc1CS(=O)(=O)c1ncc(Cl)c(C(=O)Nc2ccc(F)cc2)n1	4.9%	-2.2	-83.9*	x	i	-9.6%
COc1ccc(CSCC(=O)N/N=C/c2ccc(OCC(=O)N3CCCCC3)cc2)cc1	2.2%	7.7	-56.1*	4.6%	-11.7%	-8.7%
Cc1cc(C)nc(SC2=CS(=O)(=O)c3ccccc32)n1	-5.7%	2.0	16.6	8.7%	-5.5%[57.5 µM]	-58.3%
O=C(NC1CCCCC1)C(CCc1ccccc1)N1CCc2ccccc2C1 (stereo not drawn)	x	-13.9	-59.5*	x	-17.8%	x
N#Cc1c(Nc2ccccc2C(F)(F)F)s[nH]c1=O	-6.0%	-11.1	u	-0.8%	-21.1%	-51.0%
O=C(NCc1cccnc1)c1ccc(-c2ccccc2[N+](=O)[O-])o1	u	-6.0	-55.1*	-11.0%	-5.2%	-4.9%
O=C(Nc1nc(COc2ccccc2)cs1)c1ccccc1F	-13.1%	-1.1	-10.3	13.8%	-32.4%	u
NCc1ccccc1CC(=O)N[C@@H]1C(=O)N2C(C(=O)O)=C(CSc3nnnn3CC(=O)O)CS[C@H]12	x	6.6	x	x	x	x
C=CS(=O)(=O)N(Cc1ccccc1Br)[C@H](CO)Cc1ccccc1	x	15.7	19.6	x	-7.1%	-19.8%
Cc1cccc(NC(=O)Cn2c(=O)n(CCCS(=O)(=O)C3CCCCC3)c(=O)c3ccccc32)c1	x	6.4	x	x	-7.3%	x
Cc1ccccc1NC1=C/C(=N\S(=O)(=O)c2ccc(C(=O)O)cc2)c2ccccc2C1=O	u	-19.8	-97.1*	x	-30.8%	-68.9%
COc1ccc(C(=O)NC(=S)Nc2cccnc2)cc1[N+](=O)[O-]	u	-15.6	0.0	15.6%	-16.0%	30.1%
CC1(C)S[C@@H]2[C@H](NC(=O)[C@H](N)c3ccccc3)C(=O)N2[C@H]1C(=O)OC1OC(=O)c2ccccc21 (stereo partly drawn)	x	-33.7	-66.8*	x	0.3%	x
Cc1ccc(C(c2cc(Br)ccc2O)N2CCSCC2)cc1 (stereo not drawn)	x	-2.5	-17.8	x	-19.2%	-6.1%

Source: PubChem BioAssay (National Center for Advancing Translational Sciences (NCATS))
